Compounds with a hit are over-represented: about 2.6% of the library has one in this group of screens.
PABP FP inh = blocks human PABP binding to poly(A) RNA. P11940. fluorescence polarization. calls only at 35 µM. 290,000 tested, 1% active;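 further: calls also rest on retests at 20 µM and on dose response follow-up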
PABP1 MLLE inh = inhibitors of microRNA-mediated deadenylation, human PABP1 MLLE binding; P11940; GST-MLLE / FITC-PAM2 fluorescence polarization; inhibition, % at 20 µM; 360,000 tested, 0.36% active; AID 588489; in the data active means inhibition above about 35%, passing the limit was not always enough;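 further: plate controls were DMSO wells with GST-MLLE for no effect and wells lacking GST-MLLE protein for full effect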
eIF4H FP inh = inhibitors of RNA binding by human eIF4H | Q15056 | eIF4H fluorescence polarization binding assay | inhibition, % at 35 µM | 290,000 tested, 0.94% active;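 further: calls also rest on retests at 20 µM and on dose response follow-up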
PHOSPHO1 block = PHOSPHO1 (human) inhibition; recombinant PHOSPHO1, absorbance phosphatase assay; inhibition, % at 13.3 µM; 290,000 tested, 1.1% active; AID 1565; Q8TCT1; in the data active means inhibition above about 60%
Target sequence (Q8TCT1 whole entry, looked up): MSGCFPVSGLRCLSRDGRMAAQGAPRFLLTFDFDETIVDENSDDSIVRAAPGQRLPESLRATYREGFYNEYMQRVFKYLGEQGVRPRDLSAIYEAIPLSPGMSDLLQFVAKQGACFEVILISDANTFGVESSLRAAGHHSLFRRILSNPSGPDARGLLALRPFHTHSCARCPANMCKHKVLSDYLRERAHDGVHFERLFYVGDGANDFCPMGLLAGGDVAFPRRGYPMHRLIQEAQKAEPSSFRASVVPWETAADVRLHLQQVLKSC
AI-2 QS mod = modulates the Vibrio harveyi AI-2 quorum sensing system | Vibrio harveyi JMH597 AI-2 luminescence/OD600 ratio, 9 h; stronger effect = lower value; strain lacks LuxN and CqsS sensors; 0 = neutral-control median | activity change, % at 7.5 µM | 300,000 tested, 0.4% active | AID 2094; in the data active means activity change below about -75%, passing the limit was not always enough; inconclusive means no clear call, values can overlap the other calls;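 further: luminescence divided by OD600 gain over 9 h not by final OD600 alone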
ABCB6 inh MLPCN = human ABCB6 transporter inhibition | Q9NP58 | K562-ABCB6 porphyrin accumulation, flow cytometry, 1 h; stronger effect = lower value | fluorescence ratio to DMSO, % at 10 µM | 360,000 tested, 0.19% active | AID 602162;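 active means fluorescence ratio to DMSO below 75%, the collection mean minus 3 SD; inconclusive means too few cells collected in the well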;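 further: signal is porphyrin accumulated inside mitochondria; 100% equals median channel fluorescence of DMSO control wells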
The depositor's hits bear a star; i = inactive; ? = inconclusive; · = no result shown; + = active, no number. Unless noted, how the calls were made is not given here.

SMILES	PABP FP inh	PABP1 MLLE inh	eIF4H FP inh	PHOSPHO1 block	AI-2 QS mod	ABCB6 inh MLPCN
CC(C)c1ccc(S(=O)(=O)/N=C2/C=C(Sc3ncn[nH]3)C(=O)c3ccccc32)cc1	i	18.9	16.6	6.1	·	102.0
CC12CCC(=O)C=C1CCC1C2CCC2(C)C1CCC2(O)C(=O)CO (stereo not given)	·	7.2	·	·	20.3	98.0
O=C(Nc1nnc(-c2cccs2)o1)c1cccc(F)c1	·	-0.4	·	·	-85.0*	98.0
COc1ccc(NC(=O)CN2C(=O)/C(=C3\SC(=S)N(C4CCS(=O)(=O)C4)C3=O)c3ccccc32)cc1 (stereo not given)	i	25.4	2.8	17.7	14.1	91.0
COCc1cc(C)nc(N2CCN(c3ccccc3)CC2)c1C#N	i	10.0	3.7	1.0	20.9	87.0
CNC(=O)C1CCC(=O)N1Cc1c[nH]c2ccccc12 (stereo not given)	·	6.6	·	·	·	94.0
Fc1ccc(-c2nn3c(C4COc5ccccc5O4)nnc3s2)cc1 (stereo not given)	i	25.2	-5.9	78.7*	-26.5	96.0
Cc1cc(C(F)(F)F)nn1Cc1n[nH]c(=S)n1-c1ccc(F)cc1	i	-32.0	-1.3	-4.0	15.9	93.0
O=C(/C=C/c1cn(CC(O)CN2CCOCC2)c2ccccc12)c1cccs1 (stereo not given)	+	·	97.7	16.0	22.6	·
CC1(Oc2ccc(CC#N)cc2)CCN(Cc2ccc(-n3ccnc3)cc2)C1 (stereo not given)	·	-9.0	·	·	·	90.0
O=C1NC[C@@H](CCCCN2C[C@H](Cc3ccc(O)cc3)N(CC3CCCCC3)C(=O)C2=O)N(CCc2ccccc2)C1=O	·	·	·	·	·	99.0
O=c1cc(Cc2ccccc2)[nH]c(=S)[nH]1	i	32.6	-9.6	-13.9	-9.5	99.0
O=C1CC(c2cccs2)Sc2nc3ccccc3n21 (stereo not given)	i	-88.0	3.0	18.0	-4.5	106.0
O=C(c1ccccc1)N1CC(COc2ccccc2)OC(c2cccnc2)O1 (stereo not given)	+	-7.2	63.3*	36.0	-10.0	95.0
O=C(c1ccc2snnc2c1)N1CCSCC1	i	18.5	-2.5	99.0*	16.2	107.0
CC(C)Oc1ccc(CN2CCC2(C)C(=O)Nc2cnc3ccccc3c2)cc1 (stereo not given)	·	-1.0	·	·	·	96.0
CC(C)(C)c1ccc(C(=O)N/C(=C\c2ccco2)C(=O)O)cc1	i	-1.4	32.2	23.6	22.3	95.0
O=S1(=O)C[C@H](N2CCCC2)[C@@H](COCc2ccccc2)N1	·	-8.2	·	·	·	96.0
Nc1ncc(Br)cc1S(=O)(=O)NC1CCCCC1	i	0.0	-11.3	72.5*	-7.7	101.0
Cc1c(NC(=O)CSCc2ccc(Br)cc2)c(=O)n(-c2ccccc2)n1C	+	-13.7	+	27.4	-1.5	94.0
Cc1[nH]c2ccccc2c1/C=C(\C#N)C(=O)NC(C)c1ccccc1 (stereo not given)	+	-120.7	-10.2	94.5*	10.8	96.0
O=C(c1ccco1)N1N=C(c2cccs2)CC1c1cc([N+](=O)[O-])ccc1O (stereo not given)	i	18.8	-11.3	61.0*	16.3	94.0
CC(=O)Nc1ccc(NC(=O)c2c(-c3ccccc3Cl)noc2C)c(C)c1	i	3.3	-3.7	28.7	8.4	95.0
CCCCCCCn1ccc(=N)cc1	+	-126.9	0.6*	47.4	12.7	83.0
CCOc1ccc(Cl)cc1-c1cc(C(=O)NC(C)C)[nH]n1	·	1.4	·	·	·	98.0
SMILES	PABP FP inh	PABP1 MLLE inh	eIF4H FP inh	PHOSPHO1 block	AI-2 QS mod	ABCB6 inh MLPCN
Cc1ccc(CC(=O)NNC(=O)c2ccncc2)cc1C	·	56.8*	·	·	5.8	91.0
O=C1NC(=S)N(C(=O)c2ccc(F)cc2)/C1=C/c1cccnc1	i	-18.6	-3.1	38.0	26.9	15.0*
CCSc1nc2sc3c(c2c(=O)n1CC)CCC3	i	2.5	12.8	25.3	-8.8	99.0
N#CC1=C(S)N=C(N)C(c2nc(-c3ccccc3)cs2)C12CCCCC2 (stereo not given)	i	-23.7	-5.5	63.7*	19.0	105.0
CC(=O)Nc1ccc(SCC(=O)c2cc(C)n(-c3ccccc3F)c2C)cc1	i	40.3*	1.9	-19.6	28.2	98.0
O=C1c2ccccc2C(c2nnnn2-c2ccc3c(c2)OCCO3)N1CCOc1ccccc1 (stereo not given)	·	·	·	·	·	90.0
CCOc1ccc(C2CC(=O)n3nc(C45CC6CC(CC(C6)C4)C5)nc3S2)cc1OC (stereo not given)	i	15.5	0.6	83.7*	29.4	91.0
Cn1c(NCC2CCCCC2)nc2cc(-c3ccsc3)sc2c1=O	·	-1.9	·	·	·	101.0
Cc1cc(C)c2c(CC(=O)NC(C)C)coc2c1	i	8.9	-2.6	34.1	22.5	99.0
COc1ccc2c(c1)C(CC(C)=O)N(c1ccc(-c3cccs3)cc1)C(c1ccsc1)=C2 (stereo not given)	·	·	·	·	·	93.0
CCCCCCc1c(O)nc(SCCN2CCOCC2)[nH]c1=O	i	13.4	-7.5	67.6*	20.9	98.0
CC(=O)/C(=N\Nc1ccc(C)cc1)N1CCOCC1	i	4.2	-4.9	65.0*	6.7	107.0
CCN(CC)c1ccc(NC(=O)CN2CCN(S(=O)(=O)c3cc(Cl)ccc3OC)CC2)cc1	i	11.2	19.3	93.0*	18.8	98.0
O=C(O)CCNc1ccc2c(c1)OCCO2	+	5.9	83.4*	13.9	21.3	111.0
CC(C)C[C@H](NC(=O)C1CC(=O)N(c2ccc3c(c2)OCO3)C1)C(=O)NC1CCCC1 (stereo not given in full)	?	33.1	?	70.1*	8.3	100.0
COc1cc(/C=N/NC(=O)C(=O)NCc2ccco2)ccc1O	i	-16.2	2.9	-3.9	9.0	99.0
Cc1ccc(-c2nc(N)s[n+]2-c2ccccc2)cc1	i	40.2*	3.5	11.1	18.4	91.0
COc1cc(C(O)c2nc(-c3ccc(N(C)C)cc3)cs2)ccc1F (stereo not given)	·	3.3	·	·	·	96.0
CCc1nc2c(OCc3ccc(Cl)cc3)cccn2c1N(C)C(=O)c1ccncc1	·	-9.2	·	·	·	91.0
CNS(=O)(=O)c1ccc(CNC[C@H]2O[C@@H](n3cnc4c(=O)[nH]c(N)nc43)[C@H](O)[C@@H]2O)cc1	·	-13.2	·	·	·	101.0
CC1(OC(=O)CCc2ccccc2)C(=O)C=C2C=C(c3ccc(C#N)cc3)N(Cc3ccccc3)C=C2C1=O (stereo not given)	i	-11.7	42.1	0.1	13.1	97.0
COc1ccc(CCNC(=O)c2cc(-c3ccco3)nc3ccccc23)cc1	+	·	74.9*	14.7	7.2	·
COc1ccc(CN(CC2CCCO2)S(=O)(=O)c2ccc(C(=O)O)cc2)cc1OC (stereo not given)	i	-1.5	-5.1	97.1*	19.7	104.0
C=CCn1c(SCC(=O)c2cc(C)n(C(C)COC)c2C)nc2sc(C)c(C)c2c1=O (stereo not given)	i	39.8*	-13.1	-6.7	14.5	95.0
CCOC(=O)C1=C(C)N=c2s/c(=C\c3ccc(C(=O)O)cc3)c(=O)n2C1c1ccc(OC)cc1OC (stereo not given)	·	-12.3	·	·	22.4	95.0
Nc1c(C(=O)NC2CC2)sc2nc3c(c(-c4ccco4)c12)CC/C3=C/c1ccco1	i	-51.1	94.4	81.0*	·	99.0
O=C1C=CC(=Nc2cccc3c2C(=O)c2ccccc2-3)O1	·	56.3*	·	·	·	104.0
